STAT1 activator = STAT1 signaling activation | AID 932 | activation (% of control), % at 5.5 µM | actives 2.6% (n = 200,000) | NIH 3T3 STAT1-luciferase reporter, IFN-gamma, luminescence; 100% = IFN-gamma alone, no compound;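 active means activation above the screen-wide mean activation plus 3 SD, cut at about 130% in these data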;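 further: raw ratio to IFN-gamma control signal so 100% means no change and 0% no light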
APP 5'UTR act = APP 5'UTR luciferase reporter activation; actives 1% (n = 190,000); activation, % at 2 µM; SH-SY5Y APP 5'UTR luciferase reporter, luminescence; zero percent = DMSO vehicle wells;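 active means activation above a set limit, based on mean plus 3 SD of controls, cut at about 140% in these data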
Wee1 stabilizer = human Wee1 degradation inhibition, primary screen; P30291; HeLa Luc-Wee1K328M stability, luciferase luminescence; 100% = proteasome inhibitor MG132 effect; reporter increase, % at 5 µM; actives 1.2% (n = 220,000); AID 1321;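 active means activation above the mean of all tested compounds plus 3 SD, set per screening run, cut at about 8.8% in these data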;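 further: cells exposed to compound for 20 h before luminescence read; 0% = DMSO alone and 100% = MG132 at 30 µM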
Hsp70 activator = switches on Hsp70 transcription; actives 0.04% (n = 200,000); activation, % at 10 µM; HeLa Hsp70 promoter luciferase reporter, luminescence; scaled: vehicle 0, proteasome-inhibitor control 100%; AID 1203;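 active means activation above the mean across all tested compounds plus 3 SD, cutoff set per campaign, cut at about 5.5% in these data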;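 further: 100% = MG132 at 30 µM as the positive control and 0% = DMSO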
NF-kB neuron act = NF-kB expression increase, human neuronal cells; actives 1.6% (n = 190,000); AID 1239; fold change at 12.5 µM; NF-kB reporter expression; stronger effect = higher value; in the data active means fold change above about 3.3
APP transl inh = APP translation inhibition | inhibition, % at 2 µM | SH-SY5Y APP 5'UTR-luciferase reporter, luminescence | actives 0.82% (n = 190,000);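 active means inhibition above a set limit, derived from the sample mean plus 3 SD, cut at about 45% in these data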
An asterisk follows results filed as active. In the library only some 4.8% were active in any assay of this set; here they are far more common.

What do the screens show for `Cc1ccc(C(=O)CCNc2ccc(F)c(Cl)c2)o1`?
STAT1 activator: 106.8; APP 5'UTR act: 31.3; Wee1 stabilizer: 0.1; Hsp70 activator: -0.1; NF-kB neuron act: 5.36*; APP transl inh: -31.3

Results for Cc1ccc(OCc2nc(-c3ccccn3)n[nH]2)cc1 ?
STAT1 activator: 91.3; APP 5'UTR act: 25.9; Wee1 stabilizer: 9.1*; Hsp70 activator: 0.0; NF-kB neuron act: 13*; APP transl inh: -25.9

How did Oc1ccccc1/C=N/Nc1nccnc1Cl do in these assays?
STAT1 activator: 106.0; APP 5'UTR act: -42.5; Wee1 stabilizer: 1.3; Hsp70 activator: -0.2; NF-kB neuron act: 1.56; APP transl inh: 42.5

Results for COc1ccc2c(c1OC)C(=O)N1c3ccccc3SC21 (centres undefined) ?
STAT1 activator: 148.9*; APP 5'UTR act: 79.3; Wee1 stabilizer: 4.2; Hsp70 activator: 0.3; NF-kB neuron act: 1.96; APP transl inh: -79.3

Results for Cc1ccc(/C=N/c2sc3c(c2C#N)CCC3)s1 ?
STAT1 activator: 150.2*; APP 5'UTR act: 85.8; Wee1 stabilizer: 1.2; Hsp70 activator: 0.1; NF-kB neuron act: 1.25; APP transl inh: -85.8

Results for COCCNC(=O)CN1CCC(NC(=O)Nc2ccccc2)CC1 ?
STAT1 activator: 96.5; APP 5'UTR act: -2.0; Wee1 stabilizer: -3.1; Hsp70 activator: 0.7; NF-kB neuron act: 1.11; APP transl inh: 2.0

Results for COc1cc(NC(=O)c2ccc(Cl)cc2Cl)ccc1-c1cc2ccccc2oc1=O ?
STAT1 activator: 94.1; APP 5'UTR act: -1.6; Wee1 stabilizer: 2.3; Hsp70 activator: -0.2; NF-kB neuron act: 1.29; APP transl inh: 1.6

What do the screens show for `COCCNC(=O)C(c1ccc(C)o1)N(Cc1ccc(OC)cc1)C(=O)Cn1nnc2ccccc21` (centres undefined)?
STAT1 activator: 99.3; APP 5'UTR act: -2.6; Wee1 stabilizer: -2.1; Hsp70 activator: 0.1; NF-kB neuron act: 1.04; APP transl inh: 2.6

Results for Cc1ccc(NC(=O)NCc2ccncc2)cc1Cl ?
STAT1 activator: 98.4; APP 5'UTR act: 7.9; Wee1 stabilizer: 0.9; Hsp70 activator: 0.1; NF-kB neuron act: 0.88; APP transl inh: -7.9

How did CN1CCN(S(=O)(=O)c2cccs2)CC1 do in these assays?
STAT1 activator: 102.5; APP 5'UTR act: -19.4; Wee1 stabilizer: -1.8; Hsp70 activator: 0.2; NF-kB neuron act: 0.97; APP transl inh: 19.4

Results for O=C(Nc1ccc(NC(=O)c2cccs2)cc1Cl)c1ccco1 ?
STAT1 activator: 131.4*; APP 5'UTR act: 71.7; Wee1 stabilizer: 6.5; Hsp70 activator: 0.0; NF-kB neuron act: 2.28; APP transl inh: -71.7

How did COc1ccc2oc(C(=O)NCCC(C)C)c(C)c2c1 do in these assays?
STAT1 activator: 134.6*; APP 5'UTR act: 139.1*; Wee1 stabilizer: 4.0; Hsp70 activator: 0.1; NF-kB neuron act: 1; APP transl inh: -139.1

Results for O=c1c2cc(NC(=S)NC3CCCCC3)ccc2nc2n1CCCCC2 ?
STAT1 activator: 91.6; APP 5'UTR act: 2.0; Wee1 stabilizer: 1.5; Hsp70 activator: -0.5; NF-kB neuron act: 1.29; APP transl inh: -2.0

Results for CCOC(=O)c1ccc(NC(=O)Nc2ccccn2)cc1 ?
STAT1 activator: 150.6*; APP 5'UTR act: 86.8; Wee1 stabilizer: 2.0; Hsp70 activator: 0.5; NF-kB neuron act: 2; APP transl inh: -86.8

What do the screens show for `O=C(N/N=C/c1cccs1)c1n[nH]c2c1CCC2`?
STAT1 activator: 129.8*; APP 5'UTR act: 5.6; Wee1 stabilizer: 5.9; Hsp70 activator: -0.1; NF-kB neuron act: 3; APP transl inh: -5.6

Results for O=[N+]([O-])c1ccc(N/N=C/c2ccccc2)c(F)c1 ?
STAT1 activator: 145.3*; APP 5'UTR act: 33.0; Wee1 stabilizer: -0.2; Hsp70 activator: 0.0; NF-kB neuron act: 2.31; APP transl inh: -33.0

What do the screens show for `Cc1ccc(C2=NCN(c3ccc(C(=O)O)cc3)C(=S)N2)cc1`?
STAT1 activator: 135.7*; APP 5'UTR act: 28.1; Wee1 stabilizer: -0.9; Hsp70 activator: -0.1; NF-kB neuron act: 1.84; APP transl inh: -28.1

How did CCOCCCNC(=O)c1ccc2c(=O)n(Cc3ccc4c(c3)OCO4)c(=S)[nH]c2c1 do in these assays?
STAT1 activator: 94.8; APP 5'UTR act: 17.1; Wee1 stabilizer: -0.5; Hsp70 activator: -0.2; NF-kB neuron act: 0.97; APP transl inh: -17.1

How did Cn1nc(C(C)(C)C)c([N+](=O)[O-])c1C(=O)NC(C)(C)C do in these assays?
STAT1 activator: 102.4; APP 5'UTR act: -11.3; Wee1 stabilizer: -0.5; Hsp70 activator: -0.4; NF-kB neuron act: 1.25; APP transl inh: 11.3
